# Reference: paper PMC12864922, “TDP-43 directly inhibits mRNA accumulation in neurites through modulation of mRNA stability”
# Whole data set: some 9,900 sequences, median “r (bound/input frequency ratio)” near 0.7, cut for the highest 2% near 6.5. The full list was thinned out, with the highest values kept by preference.
# B1: ENSMUSG00000061578.1467|Ksr2 (ssRNA)
# RNA: GGGAGUUCUACAGUCCGACGAUCGCUUCGAUAUCCGCAUGCUAUGAAUGGAUGAAUGGAUGGGUGAAUGGAUGGAUAGGUAUGUGAAUAAAUGGAUGGAUGGAUGGAUUGAUUUGUGAAUGAAUGGAUGAAUGGAUGGGUAGGUGGGUGGAUGCAUAGGCAAGUAGAUGAAUGAAUAUGUGGGUAGAAGGGUGAGUGGGUGGAUGAAUGGAUGGAUAGGUUGGUAGGUUAAUGUAUUCGUGGAUGGGUGAAUGGAUGGAUGGAUAGAUAGAUGGGAAGGUGGAUGGACAGAUGGAUGGAUGGACUCUUGCGGUCGCACUAGUGUGGAAUUCUCGGGUGUCAAGG
# B2: ENSMUSG00000061578.1468|Ksr2 (ssRNA)
# RNA: GGGAGUUCUACAGUCCGACGAUCGCUUCGAUAUCCGCAUGCUAGAUGAAUGGAUGGGUGAAUGGAUGGAUAGGUAUGUGAAUAAAUGGAUGGAUGGAUGGAUUGAUUUGUGAAUGAAUGGAUGAAUGGAUGGGUAGGUGGGUGGAUGCAUAGGCAAGUAGAUGAAUGAAUAUGUGGGUAGAAGGGUGAGUGGGUGGAUGAAUGGAUGGAUAGGUUGGUAGGUUAAUGUAUUCGUGGAUGGGUGAAUGGAUGGAUGGAUAGAUAGAUGGGAAGGUGGAUGGACAGAUGGAUGGAUGGAUAGAUACUCUUGCGGUCGCACUAGUGUGGAAUUCUCGGGUGUCAAGG
# B3: ENSMUSG00000061578.1460|Ksr2 (ssRNA)
# RNA: GGGAGUUCUACAGUCCGACGAUCGCUUCGAUAUCCGCAUGCUAGAUGGAUGAAUGGAUGGGUAGGUGGGUAGAUAGGUAUAUGAAUGAAUGGAUGAAUGGAUGGGUGAAUGGAUGGAUAGGUAUGUGAAUAAAUGGAUGGAUGGAUGGAUUGAUUUGUGAAUGAAUGGAUGAAUGGAUGGGUAGGUGGGUGGAUGCAUAGGCAAGUAGAUGAAUGAAUAUGUGGGUAGAAGGGUGAGUGGGUGGAUGAAUGGAUGGAUAGGUUGGUAGGUUAAUGUAUUCGUGGAUGGGUGAAUGGAUGGAUGCUCUUGCGGUCGCACUAGUGUGGAAUUCUCGGGUGUCAAGG
# B4: ENSMUSG00000061578.1473|Ksr2 (ssRNA)
# RNA: GGGAGUUCUACAGUCCGACGAUCGCUUCGAUAUCCGCAUGCUAUAUGUGAAUAAAUGGAUGGAUGGAUGGAUUGAUUUGUGAAUGAAUGGAUGAAUGGAUGGGUAGGUGGGUGGAUGCAUAGGCAAGUAGAUGAAUGAAUAUGUGGGUAGAAGGGUGAGUGGGUGGAUGAAUGGAUGGAUAGGUUGGUAGGUUAAUGUAUUCGUGGAUGGGUGAAUGGAUGGAUGGAUAGAUAGAUGGGAAGGUGGAUGGACAGAUGGAUGGAUGGAUAGAUAGAUGGACAGGUGGUUGGUGGAUAAAUGAGUCUCUUGCGGUCGCACUAGUGUGGAAUUCUCGGGUGUCAAGG
# B5: ENSMUSG00000061578.1472|Ksr2 (ssRNA)
# RNA: GGGAGUUCUACAGUCCGACGAUCGCUUCGAUAUCCGCAUGCUAGAUAGGUAUGUGAAUAAAUGGAUGGAUGGAUGGAUUGAUUUGUGAAUGAAUGGAUGAAUGGAUGGGUAGGUGGGUGGAUGCAUAGGCAAGUAGAUGAAUGAAUAUGUGGGUAGAAGGGUGAGUGGGUGGAUGAAUGGAUGGAUAGGUUGGUAGGUUAAUGUAUUCGUGGAUGGGUGAAUGGAUGGAUGGAUAGAUAGAUGGGAAGGUGGAUGGACAGAUGGAUGGAUGGAUAGAUAGAUGGACAGGUGGUUGGUGGAUAACUCUUGCGGUCGCACUAGUGUGGAAUUCUCGGGUGUCAAGG
# B6: ENSMUSG00000061578.1471|Ksr2 (ssRNA)
# RNA: GGGAGUUCUACAGUCCGACGAUCGCUUCGAUAUCCGCAUGCUAUGGAUGGAUAGGUAUGUGAAUAAAUGGAUGGAUGGAUGGAUUGAUUUGUGAAUGAAUGGAUGAAUGGAUGGGUAGGUGGGUGGAUGCAUAGGCAAGUAGAUGAAUGAAUAUGUGGGUAGAAGGGUGAGUGGGUGGAUGAAUGGAUGGAUAGGUUGGUAGGUUAAUGUAUUCGUGGAUGGGUGAAUGGAUGGAUGGAUAGAUAGAUGGGAAGGUGGAUGGACAGAUGGAUGGAUGGAUAGAUAGAUGGACAGGUGGUUGGUCUCUUGCGGUCGCACUAGUGUGGAAUUCUCGGGUGUCAAGG
# B7: ENSMUSG00000061578.1466|Ksr2 (ssRNA)
# RNA: GGGAGUUCUACAGUCCGACGAUCGCUUCGAUAUCCGCAUGCUAUAUGAAUGAAUGGAUGAAUGGAUGGGUGAAUGGAUGGAUAGGUAUGUGAAUAAAUGGAUGGAUGGAUGGAUUGAUUUGUGAAUGAAUGGAUGAAUGGAUGGGUAGGUGGGUGGAUGCAUAGGCAAGUAGAUGAAUGAAUAUGUGGGUAGAAGGGUGAGUGGGUGGAUGAAUGGAUGGAUAGGUUGGUAGGUUAAUGUAUUCGUGGAUGGGUGAAUGGAUGGAUGGAUAGAUAGAUGGGAAGGUGGAUGGACAGAUGGAUGCUCUUGCGGUCGCACUAGUGUGGAAUUCUCGGGUGUCAAGG
# B8: ENSMUSG00000061578.1477|Ksr2 (ssRNA)
# RNA: GGGAGUUCUACAGUCCGACGAUCGCUUCGAUAUCCGCAUGCUAUGGAUUGAUUUGUGAAUGAAUGGAUGAAUGGAUGGGUAGGUGGGUGGAUGCAUAGGCAAGUAGAUGAAUGAAUAUGUGGGUAGAAGGGUGAGUGGGUGGAUGAAUGGAUGGAUAGGUUGGUAGGUUAAUGUAUUCGUGGAUGGGUGAAUGGAUGGAUGGAUAGAUAGAUGGGAAGGUGGAUGGACAGAUGGAUGGAUGGAUAGAUAGAUGGACAGGUGGUUGGUGGAUAAAUGAGUGAAUGAUUAUGUUGAUAGAUAUGUCUCUUGCGGUCGCACUAGUGUGGAAUUCUCGGGUGUCAAGG
# B9: ENSMUSG00000061578.1462|Ksr2 (ssRNA)
# RNA: GGGAGUUCUACAGUCCGACGAUCGCUUCGAUAUCCGCAUGCUAGAUGGGUAGGUGGGUAGAUAGGUAUAUGAAUGAAUGGAUGAAUGGAUGGGUGAAUGGAUGGAUAGGUAUGUGAAUAAAUGGAUGGAUGGAUGGAUUGAUUUGUGAAUGAAUGGAUGAAUGGAUGGGUAGGUGGGUGGAUGCAUAGGCAAGUAGAUGAAUGAAUAUGUGGGUAGAAGGGUGAGUGGGUGGAUGAAUGGAUGGAUAGGUUGGUAGGUUAAUGUAUUCGUGGAUGGGUGAAUGGAUGGAUGGAUAGAUAGAUGCUCUUGCGGUCGCACUAGUGUGGAAUUCUCGGGUGUCAAGG
# B10: ENSMUSG00000061578.1475|Ksr2 (ssRNA)
# RNA: GGGAGUUCUACAGUCCGACGAUCGCUUCGAUAUCCGCAUGCUAUGGAUGGAUGGAUGGAUUGAUUUGUGAAUGAAUGGAUGAAUGGAUGGGUAGGUGGGUGGAUGCAUAGGCAAGUAGAUGAAUGAAUAUGUGGGUAGAAGGGUGAGUGGGUGGAUGAAUGGAUGGAUAGGUUGGUAGGUUAAUGUAUUCGUGGAUGGGUGAAUGGAUGGAUGGAUAGAUAGAUGGGAAGGUGGAUGGACAGAUGGAUGGAUGGAUAGAUAGAUGGACAGGUGGUUGGUGGAUAAAUGAGUGAAUGAUUAUGUCUCUUGCGGUCGCACUAGUGUGGAAUUCUCGGGUGUCAAGG
# B11: ENSMUSG00000061578.1458|Ksr2 (ssRNA)
# RNA: GGGAGUUCUACAGUCCGACGAUCGCUUCGAUAUCCGCAUGCUAGAAUGAAUGGAUGAUGGAUGAAUGGAUGGGUAGGUGGGUAGAUAGGUAUAUGAAUGAAUGGAUGAAUGGAUGGGUGAAUGGAUGGAUAGGUAUGUGAAUAAAUGGAUGGAUGGAUGGAUUGAUUUGUGAAUGAAUGGAUGAAUGGAUGGGUAGGUGGGUGGAUGCAUAGGCAAGUAGAUGAAUGAAUAUGUGGGUAGAAGGGUGAGUGGGUGGAUGAAUGGAUGGAUAGGUUGGUAGGUUAAUGUAUUCGUGGAUGGGUGCUCUUGCGGUCGCACUAGUGUGGAAUUCUCGGGUGUCAAGG
# B12: ENSMUSG00000061578.1470|Ksr2 (ssRNA)
# RNA: GGGAGUUCUACAGUCCGACGAUCGCUUCGAUAUCCGCAUGCUAGGUGAAUGGAUGGAUAGGUAUGUGAAUAAAUGGAUGGAUGGAUGGAUUGAUUUGUGAAUGAAUGGAUGAAUGGAUGGGUAGGUGGGUGGAUGCAUAGGCAAGUAGAUGAAUGAAUAUGUGGGUAGAAGGGUGAGUGGGUGGAUGAAUGGAUGGAUAGGUUGGUAGGUUAAUGUAUUCGUGGAUGGGUGAAUGGAUGGAUGGAUAGAUAGAUGGGAAGGUGGAUGGACAGAUGGAUGGAUGGAUAGAUAGAUGGACAGGUGCUCUUGCGGUCGCACUAGUGUGGAAUUCUCGGGUGUCAAGG
# B13: ENSMUSG00000031028.156|Tub (ssRNA)
# RNA: GGGAGUUCUACAGUCCGACGAUCGCUUCGAUAUCCGCAUGCUAAGCUCCCAUUAUUGCCAGCAUGCCAUGAUCAGUGAGGGCUGUGUGCCAUGCUUAGGGGGAUGGCGCAGGGUGAGGGGAGCAGAGGAUAUUUUAGGGCCACAAGAGCUCAGAGGUAGCGGACCUCUGUGUGGUUCACCAACAGCAAUGCUGAUCCCUGAGUAUAGGGCACAUGUCUCUUGGUUACCUCACUGGUUAAUGGCAGAGUUGAGAACCUCAAAUUCUUUUGUUCCUACUGUUGCCCAGAAACUAGACUCUCUGACCUCUUGCGGUCGCACUAGUGUGGAAUUCUCGGGUGUCAAGG
# Target: TDP-43 (Homo sapiens, UniProt Q13148 1-414)
# Sequence (Q13148 whole entry): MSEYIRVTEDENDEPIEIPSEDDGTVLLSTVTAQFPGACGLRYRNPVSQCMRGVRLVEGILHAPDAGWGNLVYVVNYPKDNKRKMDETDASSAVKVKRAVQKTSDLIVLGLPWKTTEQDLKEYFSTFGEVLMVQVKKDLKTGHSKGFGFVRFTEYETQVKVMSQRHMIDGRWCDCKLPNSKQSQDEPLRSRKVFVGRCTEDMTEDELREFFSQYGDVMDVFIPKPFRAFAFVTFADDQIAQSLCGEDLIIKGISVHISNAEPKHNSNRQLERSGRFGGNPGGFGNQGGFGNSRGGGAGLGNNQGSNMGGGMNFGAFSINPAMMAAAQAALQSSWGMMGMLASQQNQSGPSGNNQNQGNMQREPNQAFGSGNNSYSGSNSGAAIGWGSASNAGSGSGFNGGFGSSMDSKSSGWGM
# Test: RNA Bind-n-Seq with designed 260-mer pool; 25 mM Tris-HCl, 150 mM KCl, 3 mM MgCl2, BSA (printed 500 mg/mL), 20 units/mL SUPERase IN; pH not stated; 500 nM RNA pool, 1 h, 4 C; TDP-43 5, 50, 500 nM; high values mean tight binding
# Settings: protein: recombinant; tags: SBP (GST cleaved off with PreScission; pGEX-GST-SBP)
# Outline: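 For each oligo, R gives binding as its mapped-read-normalized abundance after pulldown divided by its abundance in input. Bead-captured SBP-tagged TDP-43 (5, 50 or 500 nM) was incubated with 500 nM of an in vitro-transcribed 260-nt 3′ UTR oligo pool for 1 h at 4 °C in 25 mM Tris-HCl, 150 mM KCl, 3 mM MgCl2, BSA and SUPERase IN on streptavidin beads. Washed, biotin-eluted RNA was reverse transcribed, PCR-amplified and sequenced.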
row,Binder,binding signal
1,B1,3.46 R (bound/input frequency ratio)
2,B2,14.4 R (bound/input frequency ratio)
3,B3,6.72 R (bound/input frequency ratio)
4,B4,9.68 R (bound/input frequency ratio)
5,B5,5.09 R (bound/input frequency ratio)
6,B6,6.33 R (bound/input frequency ratio)
7,B7,5.78 R (bound/input frequency ratio)
8,B8,5.58 R (bound/input frequency ratio)
9,B9,5.83 R (bound/input frequency ratio)
10,B10,8.8 R (bound/input frequency ratio)
11,B11,4.62 R (bound/input frequency ratio)
12,B12,5.59 R (bound/input frequency ratio)
13,B13,0.518 R (bound/input frequency ratio)
